Test results: PubChem BioAssay AID1159580 (chemical genetic matrix, 2015)
In all, about 5,500 compounds went through this assay and about 2,000 (36%) were called active. Another 18% or so got no clear call; they are omitted. Rule as the data show it: active = normalized growth mostly below about 0.91 (no sharp cut-off); inconclusive = no clear call, values can overlap the other calls; inactive = mostly above about 0.92. The list shows a part of the results.

Assay: chemical genetic growth profiling, strain panel (AID 1159580);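 also: tested at 20 µM; growth read once vehicle control cultures reached saturation at 30 °C; 1 = growth at the plate median or of vehicle wells; lower values mean less growth of the strain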
Conditions: growth OD

Measured: normalized growth

CNC(=O)Oc1cccc2c1OC(C)(C)C2
inactive: S. cerevisiae deletion strains, locus YAL013W, strain DEP1, stronger effect = lower value 1.01 | S. cerevisiae deletion strains, locus YBR021W, strain FUR4, stronger effect = lower value 0.994 | S. cerevisiae deletion strains, locus YBR229C, strain ROT2, stronger effect = lower value 1 | S. cerevisiae deletion strains, locus YCL029C, strain bik1, stronger effect = lower value 1 | S. cerevisiae deletion strains, locus YDL035C, strain GPR1, stronger effect = lower value 1.01 | S. cerevisiae deletion strains, locus YDL074C, strain BRE1, stronger effect = lower value 1.03 | S. cerevisiae deletion strains, locus YDL101C, strain DUN1, stronger effect = lower value 1.02 | S. cerevisiae deletion strains, locus YDL134C, strain PPH21, stronger effect = lower value 0.997 | S. cerevisiae deletion strains, locus YDL185W, strain tfp1, stronger effect = lower value 0.978 | S. cerevisiae deletion strains, locus YDL192W, strain arf1, stronger effect = lower value 1 | S. cerevisiae deletion strains, locus YDR101C, strain arx1, stronger effect = lower value 0.992 | S. cerevisiae deletion strains, locus YDR150W, strain NUM1, stronger effect = lower value 1.01 | S. cerevisiae deletion strains, locus YDR162C, strain NBP2, stronger effect = lower value 1.01 | S. cerevisiae deletion strains, locus YDR318W, strain mcm21, stronger effect = lower value 0.995 | S. cerevisiae deletion strains, locus YDR388W, stronger effect = lower value 0.996 | S. cerevisiae deletion strains, locus YDR502C, strain sam2, stronger effect = lower value 1 | S. cerevisiae deletion strains, locus YEL061C, strain CIN8, stronger effect = lower value 1 | S. cerevisiae deletion strains, locus YER110C, stronger effect = lower value 0.993 | S. cerevisiae deletion strains, locus YER155C, strain BEM2, stronger effect = lower value 1.02 | S. cerevisiae deletion strains, locus YER167W, strain BCK2, stronger effect = lower value 1.02 | S. cerevisiae deletion strains, locus YGL078C, strain dbp3, stronger effect = lower value 0.979 | S. cerevisiae deletion strains, locus YGL086W, strain mad1, stronger effect = lower value 0.995 | S. cerevisiae deletion strains, locus YGL248W, strain PDE1, stronger effect = lower value 1.01 | S. cerevisiae deletion strains, locus YGR078C, strain PAC10, stronger effect = lower value 1.01 | S. cerevisiae deletion strains, locus YGR135W, strain pre9, stronger effect = lower value 1 | S. cerevisiae deletion strains, locus YGR229C, strain SMI1, stronger effect = lower value 1.02 | S. cerevisiae deletion strains, locus YGR252W, strain gcn5, stronger effect = lower value 0.99 | S. cerevisiae deletion strains, locus YHR030C, strain SLT2, stronger effect = lower value 1.01 | S. cerevisiae deletion strains, locus YHR079C, strain IRE1 (second series), stronger effect = lower value 0.996 | S. cerevisiae deletion strains, locus YHR094C, strain hxt1, stronger effect = lower value 0.994 | S. cerevisiae deletion strains, locus YHR129C, strain ARP1, stronger effect = lower value 1.01 | S. cerevisiae deletion strains, locus YHR200W, strain rpn10, stronger effect = lower value 1 | S. cerevisiae deletion strains, locus YIL066C, strain RNR3, stronger effect = lower value 1.01 | S. cerevisiae deletion strains, locus YIL073C, strain SPO22, stronger effect = lower value 1.04 | S. cerevisiae deletion strains, locus YIL125W, strain kgd1, stronger effect = lower value 0.987 | S. cerevisiae deletion strains, locus YIR030C, strain dcg1, stronger effect = lower value 0.996 | S. cerevisiae deletion strains, locus YJL095W, strain BCK1, stronger effect = lower value 1 | S. cerevisiae deletion strains, locus YJL134W, strain LCB3, stronger effect = lower value 1 | S. cerevisiae deletion strains, locus YJL168C, strain set2, stronger effect = lower value 0.997 | S. cerevisiae deletion strains, locus YJL187C, strain SWE1 (second series), stronger effect = lower value 1.01 | S. cerevisiae deletion strains, locus YJR043C, strain POL32, stronger effect = lower value 1.01 | S. cerevisiae deletion strains, locus YJR075W, strain HOC1, stronger effect = lower value 1.01 | S. cerevisiae deletion strains, locus YKL009W, strain mrt4, stronger effect = lower value 1.01 | S. cerevisiae deletion strains, locus YKL068W, stronger effect = lower value 0.987 | S. cerevisiae deletion strains, locus YKL085W, strain MDH1 (second series), stronger effect = lower value 0.978 | S. cerevisiae deletion strains, locus YKL085W, strain MDH1, stronger effect = lower value 0.978 | S. cerevisiae deletion strains, locus YKL190W, strain CNB1, stronger effect = lower value 1.02 | S. cerevisiae deletion strains, locus YKR001C, strain vps1, stronger effect = lower value 0.999 | S. cerevisiae deletion strains, locus YLR039C, strain RIC1, stronger effect = lower value 1.04 | S. cerevisiae deletion strains, locus YLR058C, strain SHM2, stronger effect = lower value 1.01 | S. cerevisiae deletion strains, locus YLR102C, strain apc9, stronger effect = lower value 1 | S. cerevisiae deletion strains, locus YLR262C, strain YPT6, stronger effect = lower value 1.06 | S. cerevisiae deletion strains, locus YLR268W, strain sec22, stronger effect = lower value 1.01 | S. cerevisiae deletion strains, locus YLR330W, strain CHS5, stronger effect = lower value 1 | S. cerevisiae deletion strains, locus YLR342W, strain FKS1 (second series), stronger effect = lower value 1.02 | S. cerevisiae deletion strains, locus YLR371W, strain rom2, stronger effect = lower value 0.993 | S. cerevisiae deletion strains, locus YLR418C, strain cdc73, stronger effect = lower value 0.973 | S. cerevisiae deletion strains, locus YML016C, strain PPZ1, stronger effect = lower value 1 | S. cerevisiae deletion strains, locus YML032C, strain rad52, stronger effect = lower value 1 | S. cerevisiae deletion strains, locus YML124C, strain tub3, stronger effect = lower value 0.999 | S. cerevisiae deletion strains, locus YMR078C, strain ctf18, stronger effect = lower value 0.988 | S. cerevisiae deletion strains, locus YMR223W, strain ubp8, stronger effect = lower value 0.992 | S. cerevisiae deletion strains, locus YMR263W, strain SAP30, stronger effect = lower value 0.992 | S. cerevisiae deletion strains, locus YMR307W, strain GAS1, stronger effect = lower value 1.02 | S. cerevisiae deletion strains, locus YNL067W, strain RPL9B, stronger effect = lower value 1.02 | S. cerevisiae deletion strains, locus YNL128W, strain TEP1, stronger effect = lower value 1.02 | S. cerevisiae deletion strains, locus YNL153C, strain GIM3, stronger effect = lower value 1.01 | S. cerevisiae deletion strains, locus YNL233W, strain BNI4, stronger effect = lower value 1.02 | S. cerevisiae deletion strains, locus YNL250W, strain rad50, stronger effect = lower value 0.967 | S. cerevisiae deletion strains, locus YNL271C, strain bni1, stronger effect = lower value 0.977 | S. cerevisiae deletion strains, locus YNL298W, strain CLA4, stronger effect = lower value 0.986 | S. cerevisiae deletion strains, locus YNL307C, strain MCK1, stronger effect = lower value 0.995 | S. cerevisiae deletion strains, locus YNL322C, strain KRE1, stronger effect = lower value 1.01 | S. cerevisiae deletion strains, locus YNR052C, strain pop2, stronger effect = lower value 1 | S. cerevisiae deletion strains, locus YOL006C, strain TOP1, stronger effect = lower value 1.01 | S. cerevisiae deletion strains, locus YOL012C, strain htz1 0.992 | S. cerevisiae deletion strains, locus YOL147C, strain pex11, stronger effect = lower value 0.996 | S. cerevisiae deletion strains, locus YOR061W, strain CKA2, stronger effect = lower value 1 | S. cerevisiae deletion strains, locus YOR069W, strain VPS5, stronger effect = lower value 1.01 | S. cerevisiae deletion strains, locus YOR136W, strain idh2, stronger effect = lower value 0.993 | S. cerevisiae deletion strains, locus YOR144C, strain elg1, stronger effect = lower value 1 | S. cerevisiae deletion strains, locus YOR184W, strain ser1, stronger effect = lower value 1.01 | S. cerevisiae deletion strains, locus YOR316C, strain cot1, stronger effect = lower value 0.996 | S. cerevisiae deletion strains, locus YPL055C, strain LGE1, stronger effect = lower value 1.03 | S. cerevisiae deletion strains, locus YPL241C, strain CIN2, stronger effect = lower value 1 | S. cerevisiae deletion strains, locus YPR119W, strain clb2, stronger effect = lower value 0.993 | S. cerevisiae deletion strains, locus YPR141C, strain kar3, stronger effect = lower value 0.973 | S. cerevisiae deletion strains, locus YPR163C, strain tif3, stronger effect = lower value 0.987 | S. cerevisiae deletion strains, locus YPR167C, strain met16, stronger effect = lower value 0.999 | S. cerevisiae deletion strains, strain wtn01, stronger effect = lower value 0.994 | S. cerevisiae strains, strain wild type, stronger effect = lower value 1.01
